Hit rate of the full screen: of about 2,100 compounds, about 940 (45%) were called active. About 48% were inconclusive and are not listed. Calls come from the whole dose curve; as a rule, active = well fitted inhibition curve with a large enough effect; inconclusive = small, poorly fitted or top-dose-only effect; inactive = no such curve, though single readings can be large or run the other way. The set was probably picked from earlier hits. This is one part of the list.
Test: Confirmatory qHTS for Inhibitors of ATXN expression; note: nearly all actives have a fitted effect of over 65% in size;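 for activity change, negative = inhibition: 0% = DMSO vehicle wells and -100% = medium-only wells without cells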
Details: ATXN2-luciferase reporter cells, luminescence, 24 h; series mostly up to 11.5 µM; activity change, negative = inhibition: at the top concentration
Description: PI: Daniel Scoles Ph.D. University of Utah School of Medicine, Salt Lake City, Utah MLPCN Grant: NS073009 Spinocerebellar ataxia type 2 (SCA2) is a multisystem neurodegenerative disease caused by a dominantly acting mutation leading to expansion of a polyQ domain in the ataxin-2 protein (ATXN2). SCA2 patients develop progressive ataxia and later lose function in other neuronal systems. Prominent parkinsonian signs develop in some patients. Like many neurodegenerative disorders, no symptomatic or disease-modifying treatments are known. The primary objective of the proposed research is to identify compounds inhibiting ATXN2 expression and to test them for efficacy in SCA2 mouse models. We have developed a cell-based assay paired with an in vivo mouse model using identical luciferase expression constructs. This approach takes advantage of an ATXN2-luciferase transgene, with the luciferase gene flanked by the upstream and downstream portions of the ATXN2 gene. Here we describe a 5-7 dose quantitative high thoroughput screen (qHTS) for compounds lowering ATXN2 expression. We screened the NIH Molecular Libraries Small Molecule Repository (MLSMR) and NCGC's mechanistically annotated (MIPE) and drug repurposing (NPC) collections of compounds for lowering expression of an ATXN2-luciferase reporter in HEK-293 cells. The assay is a multiplexed cell viability assay to ensure target reduction in the absence of cytotoxicity. Secondary qHTS assays included a CMV-luciferase reporter expressed in HEK-293 cells as well as a biochemical assay using recombinant luciferase to detect inhibitors of the reporter enzyme. Compounds that inhibit ATXN2 expression but is not cytotoxic were selected for confirmatory and secondary screens.
PROTOCOL TABLE (as described by Inglese J, Shamu CE and Guy RK. 2007) SEQUENCE No. (e.g., 1, 2, 3, etc.); PARAMETER (e.g., Cells, Incubation, Reagent, etc.); VALUE; DESCRIPTION. 1; Cells; 4 uL; white, solid bottom, 1536-well Greiner assay plate. 2; Incubation; 2 hr; 37 degree C in 5% humidified CO2. 3; Compounds; 23 nL; Kalypsis pintool (Wako USA) equipped with a 1536-well pin head. 4; Incubation; 24 hr; 37 degree C in 5% humidified CO2. 5; Reagent; 1 uL; Gly-Phe-7-Amino-4-trifluoromethylcoumarin. 6; Incubation; 30 min; 37 degree C in 5% humidified CO2. 7; Detection; Fluorescence; ViewLux plate reader (PerkinElmer). 8; Reagent; 3 uL; SteadyGlo luciferase solution (Promega). 9; Incubation; 5 min; room temperature. 10; Detection; Luminescence; ViewLux plate reader (PerkinElmer). NOTES (numbers refer to Sequence numbers above) 1. […] expressing ATXN2-luciferase reporter were suspended in phenol-red free DMEM and dispensed in assay plates using a Multidrop Combi dispenser (Thermo Fisher Scientific). Wells containing medium only were plated on each plate, and values were used to normalize (100% inhibition) in the luciferase and CellTiter-Fluor assays. 2. Assay plates were incubated. Evaporation was prevented by covering assay plates with metal lids containing holes to allow gas diffusion. 3. Compounds were added in a dose response manner with the final concentrations of 57, 11.4, 2.28, 0.46, 0.091, 0.018, 0.0037 uM. Vehicle-only plates, with DMSO being pin-transferred to columns 5-48, were inserted uniformly at the beginning and the end of each library to monitor and record any shifts in assay performance. 5. 125 uM Gly-Phe-7-Amino-4-trifluoromethylcoumarin (MP Biomedicals) working concentration was used at a final concentration of 25 uM. 7. To assess cell viability; the assay plates were read using the ViewLux high-throughput CCD imager (PerkinElmer), wherein single end-point fluorescence measurement was acquired (excitation 405/10; emission 540/25 nm). 8. Detection reagent SteadyGlo Luciferase (Promega) was added to the assay plate. 10. Luminescence is then measured on the ViewLux imager equipped with a clear emission filter using a 2 sec exposure. […]
Potency is the fitted concentration of half-maximal effect.

Activity change, negative = inhibition, inactive:
N#Cc1ccccc1NC(=O)C1SC(=Nc2ccccc2)C(C(=O)Nc2ccc(Cl)cc2)=C1N (configuration not stated) -3.14%
Cc1ccc(-c2nc3cc(Br)cnc3nc2-c2ccc(C)cc2)cc1 -7.66%
CCOC(=O)Nc1ccc(N2CCOCC2)c(S(=O)(=O)Nc2ccc(Cl)cc2)c1 -19.7%
CN(C)C(=O)c1cccc(-c2cnc3c(NC=O)cc(-c4ccc(F)cc4)cn23)c1 -12%
CCOC(=O)N(C)c1c(CC)nc2c(OCc3ccccc3OC)cccn12 -25.4% [at 57.5 µM]
COC(=O)Cc1[nH]n(-c2nc3ccccc3s2)c(=O)c1C(C)=Nc1ccc(C)cc1 -90.6% [at 57.5 µM]
COc1cccc(OCC(=O)Nc2cc(Cl)ccc2Oc2ccccc2)c1 -25.3%
Cc1ccc(SC2=C(Sc3ccc(C)cc3)C(=O)c3ccccc3C2=O)cc1 6.96% [at 57.5 µM]
OC(c1ccccc1)(c1nc(-c2ccc3ccccc3c2)cs1)C(F)(F)F (configuration not stated) 26.4%
OC(c1ccccc1)(c1nc(-c2cc3ccccc3o2)cs1)C(F)(F)F (configuration not stated) 8.38% [at 57.5 µM]
CN(C)C(=O)c1cccc(-c2cnc3c(NC=O)cc(-c4ccccc4N(C)C)cn23)c1 -13%
COc1ccc(-c2cc(NC=O)c3ncc(-c4cccc(C(=O)NCCN(C)C)c4)n3c2)cc1 -22.5% [at 57.5 µM]
CC1(C(=O)NCc2ccco2)CCN1C(=O)C1(c2ccccc2)CC1 (configuration not stated) 2.15%
Cc1ccc(C)n1-c1ccc(C(=O)N2CCC(C(N)=O)CC2)cc1 0.758%
Cc1cc2nc(-c3nnnn3Cc3ccccc3)c(=O)[nH]c2cc1C -0.827%
CC(NC(=O)Nc1cccc([N+](=O)[O-])c1)c1ccc2c(c1)OCO2 (configuration not stated) -5.8%
CCOC(=O)COc1ccc(Br)cc1/C=C/c1[nH]c(=O)[nH]c(=O)c1[N+](=O)[O-] -23.6%
CCCOc1ccc(C(=O)NC(=S)NNC(=O)c2c(-c3ccccc3)noc2C)cc1 -5.12%

Potency, active:
C[C@@H]1C[C@@H]2O[C@H]2/C=C\C=C\C(=O)Cc2c(Cl)c(O)cc(O)c2C(=O)O1 0.631 µM
COc1ccc(C(=O)Nc2nc(-c3ccc(S(=O)(=O)N4CCOCC4)cc3)cs2)cc1 1.78 µM
O=C(N/N=C/c1ccccc1O)C1CC(=O)N(c2ccc(F)cc2)C1 (configuration not stated) 3.55 µM
O=C(Nc1ccc[n+](CC(=O)c2cccc3ccccc23)c1)c1ccccc1 3.55 µM
CC(C)(C)S(=O)(=O)/C(C#N)=N/Nc1ccc(Cl)cc1 20 µM
O=c1[nH]c(CN2CCN(c3ncccn3)CC2)nc2c(Br)cc(Br)cc12 2.82 µM
CCCCCn1c(=N)n(CC(O)COc2ccccc2OC)c2ccccc21 (configuration not stated) 2.51 µM
CCCc1cc(=O)n2[nH]cc(-c3ccc(Cl)cc3)c2n1 2.82 µM
COc1cc2c3nnc(-c4ccc(F)cc4)c-3cn(Cc3ccc(F)cc3)c2cc1OC 2.82 µM
CCN(CC)c1ccc(/C=N/NC(=O)c2cccc(S(=O)(=O)N3CCOCC3)c2)c(O)c1 0.891 µM
O=C(N/N=C/c1cc(Br)ccc1OC(=O)c1ccc(Br)cc1)c1ccncc1 2.82 µM
Cc1ccc(C)c(S(=O)(=O)N2CCN(Cc3ccc(O)c4ncccc34)CC2)c1 3.16 µM
CCOC(=O)C(C(C)=O)c1c(Br)c(O)c(O)c2c(C(=O)c3ccc(C)cc3)coc12 (configuration not stated) 5.62 µM
COc1ccc(-c2csc(N(CCCN(C)C)C(=O)c3ccccc3Cl)n2)cc1 3.16 µM
O=C(CNC(=O)C1COc2ccccc2O1)N/N=C/c1ccc(O)cc1O (configuration not stated) 2.51 µM
Cc1ccc(CN2CC(C(=O)Nc3ncc(C)s3)CC2=O)cc1 (configuration not stated) 1.78 µM
CC(N)c1csc(NC(=O)c2cc(C(C)(C)C)nn2Cc2ccccc2)n1 (configuration not stated) 3.16 µM
CSCc1nnc(NC(=O)c2ccc(S(=O)(=O)N3CCCCC3C)cc2)o1 (configuration not stated) 20 µM
Cc1ccc(N=Nc2ccc(O)c3ncccc23)cc1 3.16 µM
CCC(C)N1C(=O)S/C(=C/c2ccc(Sc3nc4ccccc4[nH]3)o2)C1=O (configuration not stated) 11.2 µM
O=C(N/N=C/c1cc([N+](=O)[O-])ccc1O)c1cccc2cc[nH]c12 3.16 µM
COc1cc(CC(=O)Nc2nc(-c3ccc(F)c(F)c3)cs2)cc(OC)c1OC 3.98 µM
O=C(N/N=C/c1sc(N2CCOCC2)nc1-c1ccccc1)c1ccccc1O 28.2 µM
Cc1[nH]n(-c2ccccc2)c(=O)c1/C=N/NC(=O)c1ccccc1F 4.47 µM
CC(C)(C)c1nnc(N/N=C/c2ccccc2O)n(N)c1=O 0.891 µM
Cc1ccccc1C(=O)N1CCN(c2ccc(NC(=O)c3ccco3)cc2Cl)CC1 17.8 µM
Cn1c(/C=C/c2ccc(Cl)cc2)c([N+](=O)[O-])c(=O)n(C)c1=O 22.4 µM
COc1ccc(O)c(/C=N/NC(=O)c2ccc(CSc3nc(C)cc(C)n3)cc2)c1 2.82 µM
CCCCC(=O)NC(c1ccc(OC)c(OC)c1)c1ccc2cccnc2c1O (configuration not stated) 2.82 µM
O=C(NCc1cc(C(F)(F)F)ccc1Cl)c1cccc2c1C(=O)c1ccc(N3CCOCC3)cc1S2(=O)=O 3.98 µM
CCCCC(=O)NC(c1ccc(Cl)cc1)c1ccc2cccnc2c1O (configuration not stated) 1.41 µM
CCCCC(=O)NC(c1ccccc1Cl)c1ccc2cccnc2c1O (configuration not stated) 2 µM
CN1CCN(C(c2ccc(C(F)(F)F)cc2)c2ccc3cccnc3c2O)CC1 (configuration not stated) 7.94 µM
OC[C@@H]1CN(Cc2ccc(-c3ccccc3)cc2)C[C@H](n2cnc3c(Nc4ccccc4)ncnc32)O1 15.8 µM
COc1cccc(/C=N/NC(=O)CNC(=O)C2COc3ccccc3O2)c1O (configuration not stated) 8.91 µM
Nc1c2ccccc2nc2ccccc12 3.55 µM
COc1ccc(C2CC(c3ccccc3C(F)(F)F)=NN2c2ccc(S(N)(=O)=O)cc2)cc1 (configuration not stated) 25.1 µM
COc1cccc(/C=N/NC(=O)c2ccc(=O)n(C)c2)c1O 15.8 µM
COc1ccc(/C=C/C(=O)c2ccc([N+](=O)[O-])o2)cc1OC 7.94 µM
Cc1c(N/N=C(\C#N)C(=O)c2ccc(Cl)cc2)c(=O)n(-c2ccccc2)n1C 1.12 µM
Cc1cc(NC(=O)CSc2nc3c(sc4ccccc43)c(=O)n2CCCN2CCOCC2)n[nH]1 1.58 µM
Cc1ccc(C(=O)N/C(=C/c2ccc(-c3ccc([N+](=O)[O-])cc3)o2)C(=O)NCCCN(C)C)cc1 25.1 µM
CC(C)(C)c1cc(C(=O)N/N=C/c2ccc([N+](=O)[O-])s2)n[nH]1 5.01 µM
CCN(CC)c1nc(-c2ccccn2)nc(-c2ccccc2)c1C#N 7.08 µM
O=[N+]([O-])c1cc(O)c2ncccc2c1 3.16 µM
CCOC(=O)c1c(NC(=O)COC(=O)CNC(=O)c2ccco2)sc(C)c1C 2.51 µM
CCN1CCN(C(=S)c2ccc(-c3ccccc3)cc2)CC1 1.58 µM
O=C(Nc1nc(-c2ccccc2)cs1)c1ccccc1NS(=O)(=O)c1ccc(F)cc1 2 µM
Nc1ncn([C@@H]2O[C@H](CO)[C@@H](O)[C@H]2O)c(=O)n1 3.98 µM
C/C(=N\NC(=O)c1cc(C2CC2)nc2ccccc12)c1ccc(O)cc1O 3.55 µM
CCCC(=O)NC(c1ccc(OC)cc1)c1ccc2cccnc2c1O (configuration not stated) 2.24 µM
CC(C)(C)c1cc(C(=O)NN)n(Cc2ccc(Cl)cc2Cl)n1 15.8 µM
Nc1cccc2nc3ccccc3cc12 7.94 µM
Cc1cc(C)n(-c2nc(NCCN(C)C)c3c4c(sc3n2)COC(C)(C)C4)n1 3.16 µM
Cc1cc2oc3ccc(NCCC4CCCN4C)cc3c(=O)c2cc1C (configuration not stated) 31.6 µM
Cc1ccc(O)c(CNCCNCc2cc(C)ccc2O)c1 14.1 µM
CCn1c2ccccc2c2cc(NC(=O)COC(=O)c3cc(S(=O)(=O)N4CCCCC4)ccc3Cl)ccc21 1.58 µM
Oc1ccc(CN2CCC(Cc3ccccc3)CC2)c2cccnc12 0.891 µM
COc1cc2ccnc(Cc3cccc(OC)c3OC)c2cc1OC 1 µM
O=C(N/N=C/c1cc(O)ccc1Br)c1cccnc1 3.16 µM
C=CCc1cccc(/C=N/NC(=O)CNc2ccccc2OC)c1O 5.01 µM
CCCCC(=O)NC(c1ccc(N(CC)CC)cc1)c1ccc2cccnc2c1O (configuration not stated) 0.355 µM
O=C(/C=C\c1ccccc1)NCC(=O)N/N=C/c1ccc(O)cc1O 15.8 µM
O=C(CSc1n[nH]c(-c2ccccn2)n1)Nc1cccc(Cl)c1 3.55 µM
O=C(/C=C/c1ccco1)Oc1cc(Br)cc(/C=N/NC(=O)c2ccccc2O)c1 0.447 µM
CCN1CCN(CCCNC(=O)c2ccc(/C=C3/Sc4ccccc4N(Cc4ccccc4F)C3=O)cc2)CC1 28.2 µM
CN(C)CCNc1ccc2nnn3c4ccc(O)cc4c(=O)c1c23 2 µM
CCOc1ccc(Nc2c3ccccc3nc3ccccc23)cc1 12.6 µM
COc1ccc(-c2cc(CNc3nc(NC(C)C)nc4cc(-c5ccccc5)sc34)on2)cc1 11.2 µM
O=C(c1cnc(N2CCN(c3ccccn3)CC2)c2ccccc12)N1CCN(c2cccc(Cl)c2)CC1 6.31 µM
Cc1ccc2nc(NC(=O)CSCC(=O)OCC(=O)c3ccc(Br)cc3)sc2c1 3.55 µM
COc1ccccc1C(=O)NNC(=S)NC(=O)c1ccco1 6.31 µM
Cc1ccc(C(C)C)c(OCc2ccc(C(=O)N/N=C/c3cccc(O)c3O)cc2)c1 2.82 µM
O=C(CCCOc1ccc(Cl)cc1Cl)N/N=C/c1ccccc1O 2.82 µM
